# Values joined by “and” are separate entries in the source; they are usually repeats but may differ in a detail not shown here. Identical values can stand only once. Inconclusive results are not listed. Active and inactive are the calls of the source. The call rests on the fitted dose curve; in most records, active means well fitted inhibition curve with a large enough effect in the repeat runs; inconclusive means weak or mixed curves; inactive means flat fitted curve, though single readings scatter.
# Target: Cytochrome P450 2D6 (Homo sapiens) (UniProt P10635)
# Test: Cytochrome P450 family 2 subfamily D member 6 (CYP2D6) small molecule antagonists: luciferase biochemical (cell-free) qHTS assay (AID 1645840); further: nearly all actives have a fitted effect of over 55% in size
# Conditions: P450-Glo CYP2D6 enzyme, luciferin luminescence, 1 h; series mostly up to 57.4 µM; activity change, negative = inhibition: at the top concentration
# Procedure: National Center for Advancing Translational Sciences [NCATS] Assay Overview: Cytochrome P450 (CYP) enzymes are membrane-bound hemeproteins that play a key role in metabolism of drugs and xenobiotics. Assaying the effect of chemicals on CYP isozymes is useful to minimize the adverse drug reactions and toxicities in drug development process. Chemical compounds were tested for their effect on CYP enzyme activities by using P450-Glo (TM) screening systems (Promega Corporation, Madison, WI). These systems provide a luminescent method containing proluciferin substrates and are converted to luciferin products by CYP isozymes. The luciferin products formed are detected with a luciferin detection reagent, and the amount of light produced is proportional to CYP activity. P450-Glo (TM) CYP2D6 screening system (Catalog. No. V9890) was used to detect the compounds that interfere in CYP2D6 activity.
# Assay Protocol Summary: Two ul of enzyme-substrate mix was dispensed into medium binding white/solid 1536-well plates (Greiner Bio-One North America Inc., Monroe, NC) using a Flying Reagent Dispenser (FRD, Aurora Discovery, San Diego, CA). […] The assay plates were incubated at room temperature for 10 min. Then 2 ul of NADPH regeneration solution was added to each well of the assay plates using an FRD and incubated at room temperature for 1 h. The reaction was stopped by adding 4 ul of detection reagent using an FRD and after 20 min incubation at room temperature, the luminescence signal was measured using a ViewLux plate reader (Perkin Elmer, Shelton, CT). Data were expressed as relative luminescence units.
# On the % scale 0 is the no-effect control and ±100 the full control effect; potency means the concentration at half of the fitted maximal effect.
# Chain of Cytochrome P450 2D6 (Homo sapiens) (P10635 whole entry, looked up): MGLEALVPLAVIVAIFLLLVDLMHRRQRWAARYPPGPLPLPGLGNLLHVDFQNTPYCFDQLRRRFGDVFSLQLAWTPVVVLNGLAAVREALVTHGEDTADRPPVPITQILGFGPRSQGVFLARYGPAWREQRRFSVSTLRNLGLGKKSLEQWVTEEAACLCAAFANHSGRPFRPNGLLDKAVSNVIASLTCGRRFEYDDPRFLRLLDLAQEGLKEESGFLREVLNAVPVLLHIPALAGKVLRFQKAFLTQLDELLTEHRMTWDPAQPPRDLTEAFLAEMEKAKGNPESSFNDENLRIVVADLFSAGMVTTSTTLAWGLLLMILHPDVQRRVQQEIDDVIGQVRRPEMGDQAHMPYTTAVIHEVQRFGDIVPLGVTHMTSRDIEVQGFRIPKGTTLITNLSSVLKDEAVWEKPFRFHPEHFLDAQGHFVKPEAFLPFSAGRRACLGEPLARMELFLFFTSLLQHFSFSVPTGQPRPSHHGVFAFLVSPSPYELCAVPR
SMILES,"activity change, negative = inhibition",Potency
C[C@@H](NC(=O)c1ncnc(N)c1Cl)c1ncc(C(=O)Nc2cc(C(F)(F)F)c(Cl)cn2)s1,0.82% (inactive),
Cc1cn([C@@H]2C[C@@H](O)[C@H](CO)O2)c(=O)[nH]c1=O,4.78% (inactive),
CC1CCN(c2cc(N3CCN(C)CC3)ccc2NC(=O)c2cc(C#N)c[nH]2)CC1,,1.2 µM (active)
Cn1cnc(-c2cc3nccc(Oc4ccc(NC(=S)NC(=O)Cc5ccccc5)cc4F)c3s2)c1,4.24% (inactive),
CCOC(=O)N1c2ccc(C(F)(F)F)cc2[C@@H](N(Cc2cc(C(F)(F)F)cc(C(F)(F)F)c2)C(=O)OC)C[C@H]1CC,14.3% (inactive),
O=C(CCCN1CCN(c2ccc(F)cc2)CC1)NC1c2ccccc2CSc2ccccc21 (stereo not given),,4.36 µM (active)
COc1ccc(CCC(=O)Nc2nc3ccc(Cl)cc3s2)cc1OC,-2.94% (inactive),
O=C(Nc1ccc(OC(F)(F)F)cc1)c1sccc1NCc1ccnc2ccccc12,,16.9 µM (active)
CC(C)(C)c1nc(-c2cccc(NS(=O)(=O)c3c(F)cccc3F)c2F)c(-c2ccnc(N)n2)s1,-3.18% (inactive),
COC(=O)N1CCN(Cc2cccc(NC(=O)Nc3ccc(C)nc3)c2F)CC1,-23.1% (inactive),
Cc1cccc2c1CC[C@H](CN1CCC(c3c(Cl)cccc3Cl)CC1)C[C@@H]2O,,2.13 µM (active)
OC[C@H]1O[C@@H](OCCc2ccc(O)cc2)[C@H](O)[C@@H](O)[C@H]1O,6.95% (inactive),
CCCCC[C@H](O)C=C[C@H]1[C@H](O)CC(=O)[C@H]1CC=CCCCC(=O)O,11.5% (inactive),
CNC(=O)c1c(-c2ccc(F)cc2)oc2cc(N(CCO)S(C)(=O)=O)c(C3CC3)cc12,4.02% (inactive),
CSc1cccc(Nc2ncc3cc(-c4c(Cl)cccc4Cl)c(=O)n(C)c3n2)c1,-0.276% (inactive),
NC(=O)c1nnn(Cc2cc(Cl)c(C(=O)c3ccc(Cl)cc3)c(Cl)c2)c1N,,26.8 µM (active)
CC[C@H](CC#N)OC(=O)N[C@@H](C)c1cccc(NC(=O)Nc2ccc(-c3cnco3)c(OC)c2)c1,,0.338 µM (active)
CC(C)C[C@@H](C(=O)N[C@H](C(=O)OC1CCCC1)c1ccccc1)[C@H](O)C(=O)NO,0.374% (inactive),
O=S(=O)(O)c1ccc2cc(N=Nc3cc(S(=O)(=O)O)c4cccnc4c3O)ccc2c1,14.7% (inactive),
Cc1ccccc1C(=O)c1ccc(Nc2ccc(Br)cc2N)cc1Cl,,15.1 µM (active)

SMILES,"activity change, negative = inhibition",Potency
Clc1ccc(COC(Cn2ccnc2)c2ccc(Cl)cc2Cl)c(Cl)c1 (stereo not given),,1.07 µM (active)
C[C@@H](N)c1ccc(C(=O)Nc2ccnc3[nH]ccc23)cc1,2.42% (inactive),
Cc1ccccc1-n1c(Cn2nc(-c3cccc(O)c3)c3c(N)ncnc32)nc2cccc(C)c2c1=O,-23.1% (inactive),
C[C@@H]1CCO[C@H]2Cn3cc(C(=O)NCc4ccc(F)cc4F)c(=O)c(O)c3C(=O)N12,5.11% (inactive),
COc1ccnc(CS(=O)c2nc3ccc(OC(F)F)cc3[nH]2)c1OC (stereo not given),,5.49 µM (active) and 16.9 µM (active)
Cc1nn(Cc2ccccc2Cl)c(C)c1CN(C)CC(O)COc1ccc(Cl)cc1 (stereo not given),,0.536 µM (active)
Cc1cc(C(C)Nc2ccccc2)c2nc(N3CCOCC3)cc(=O)n2c1 (stereo not given),2.38% (inactive),
Cc1csc(-c2nnc(Nc3ccc(Oc4ncccc4-c4ccnc(N)n4)cc3)c3ccccc23)c1,-2.47% (inactive),
Cc1ccccc1C(C(=O)NC1CCCCC1)N(C(=O)CNc1ccc(C#N)cc1)c1cccc(F)c1 (stereo not given),-29% (inactive),
Cc1cnc(CNC(=O)c2c(=O)c3ccc(N4CCCN(C)CC4)nc3n3c2sc2ccccc23)cn1,15.8% (inactive),
O[C@@H](COc1cccc2ncccc12)CN1CCN(C2c3ccccc3[C@@H]3[C@H](c4ccccc42)C3(F)F)CC1 (stereo not given in full),,13.8 µM (active) and 10.7 µM (active)
CCc1cccc(CC)c1NC(=O)N1Cc2[nH]nc(NC(=O)c3ccc(N4CCN(C)CC4)cc3)c2C1,-2.01% (inactive),
CNC1CCC(N(Cc2cccc(-c3ccncc3)c2)C(=O)c2sc3ccccc3c2Cl)CC1 (stereo not given),,4.25 µM (active)
C[C@H](c1ccc(F)cc1CCCC(=O)O)N(c1cc(F)ccc1F)S(=O)(=O)c1ccc(Cl)cc1,,16.9 µM (active)
Cc1cnc(Nc2cccc(CN3CCOCC3)c2)nc1Nc1cccc(S(=O)(=O)NC(C)(C)C)c1,,15.1 µM (active)
O=C(O)CCNc1cc(N2CCc3ccccc3CC2)nc(-c2ccccn2)n1,10.8% [at 11.5 µM] (inactive),
Cn1c(=O)c(-c2c(Cl)cccc2Cl)cc2cnc(Nc3cccc(C(=O)O)c3)nc21,7.24% (inactive),
CNC(=O)[C@H](Cc1ccccc1)NC(=O)[C@H](CC(C)C)[C@H](CSc1cccs1)C(=O)NO,-1.58% (inactive),
O=C(Nc1cccc(C(F)(F)F)c1)Nc1cc(S(=O)(=O)NC2CC2)ccc1-c1ccsc1,,5.35 µM (active)
O=C(Nc1cccc2c(=O)cc(-c3nn[nH]n3)oc12)c1ccc(OCCCCc2ccccc2)cc1,,15.5 µM (active)
